# Laboratory results from PubChem BioAssay AID1159580 (chemical genetic matrix, 2015).
# Screen size: about 5,500 compounds; about 2,000 (36%) were called active. Not shown: some 18% with an inconclusive outcome. Some of the results follow. Values without a mark were called inactive. No stated cut-off is given here; in the data, active means normalized growth mostly below about 0.91 (no sharp cut-off); inconclusive means no clear call, values can overlap the other calls; inactive means mostly above about 0.92.
# Experiment: chemical genetic growth profiling, strain panel (AID 1159580);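 further: tested at 20 µM; growth read once vehicle control cultures reached saturation at 30 °C; 1 = growth at the plate median or of vehicle wells; lower values mean less growth of the strain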
# Conditions: growth OD
structure (smiles),measurement,setting,value
CC(C)c1ccc2c(c1)CCC1[C@](C)(CN)CCC[C@]21C (stereo partly specified),normalized growth,"S. cerevisiae deletion strains, locus YKL009W, strain mrt4, active compounds read low",0.868 (active)
same,normalized growth,"S. cerevisiae deletion strains, locus YKL068W, active compounds read low",0.982
same,normalized growth,"S. cerevisiae deletion strains, locus YKL085W, strain MDH1 (second series), active compounds read low",0.978
same,normalized growth,"S. cerevisiae deletion strains, locus YKL085W, strain MDH1, active compounds read low",0.978
same,normalized growth,"S. cerevisiae deletion strains, locus YKL160W, strain elf1, active compounds read low",0.952
same,normalized growth,"S. cerevisiae deletion strains, locus YKL190W, strain CNB1, active compounds read low",0.211 (active)
same,normalized growth,"S. cerevisiae deletion strains, locus YKR001C, strain vps1, active compounds read low",0.0635 (active)
same,normalized growth,"S. cerevisiae deletion strains, locus YKR026C, strain gcn3, active compounds read low",1.02
same,normalized growth,"S. cerevisiae deletion strains, locus YKR091W, strain srl3, active compounds read low",1.01
same,normalized growth,"S. cerevisiae deletion strains, locus YLL001W, strain dnm1, active compounds read low",0.963
same,normalized growth,"S. cerevisiae deletion strains, locus YLL026W, active compounds read low",1.01
same,normalized growth,"S. cerevisiae deletion strains, locus YLL041C, strain sdh2, active compounds read low",1.02
same,normalized growth,"S. cerevisiae deletion strains, locus YLR027C, strain aat2, active compounds read low",0.978
same,normalized growth,"S. cerevisiae deletion strains, locus YLR039C, strain RIC1, active compounds read low",1.28
same,normalized growth,"S. cerevisiae deletion strains, locus YLR058C, strain SHM2, active compounds read low",0.17 (active)
same,normalized growth,"S. cerevisiae deletion strains, locus YLR102C, strain apc9, active compounds read low",0.922 (active)
same,normalized growth,"S. cerevisiae deletion strains, locus YLR113W, strain HOG1, active compounds read low",0.999
same,normalized growth,"S. cerevisiae deletion strains, locus YLR221C, strain rsa3, active compounds read low",0.953
same,normalized growth,"S. cerevisiae deletion strains, locus YLR258W, strain gsy2, active compounds read low",0.948
same,normalized growth,"S. cerevisiae deletion strains, locus YLR262C, strain YPT6 (second series), active compounds read low",0.959
same,normalized growth,"S. cerevisiae deletion strains, locus YLR262C, strain YPT6, active compounds read low",1.1
same,normalized growth,"S. cerevisiae deletion strains, locus YLR268W, strain sec22, active compounds read low",0.092 (active)
same,normalized growth,"S. cerevisiae deletion strains, locus YLR320W, strain mms22, active compounds read low",0.899
same,normalized growth,"S. cerevisiae deletion strains, locus YLR330W, strain CHS5, active compounds read low",0.262 (active)
same,normalized growth,"S. cerevisiae deletion strains, locus YLR342W, strain FKS1 (second series), active compounds read low",0.269 (active)
same,normalized growth,"S. cerevisiae deletion strains, locus YLR342W, strain FKS1, active compounds read low",0.836 (active)
same,normalized growth,"S. cerevisiae deletion strains, locus YLR357W, strain rsc2, active compounds read low",0.976
same,normalized growth,"S. cerevisiae deletion strains, locus YLR370C, strain arc18, active compounds read low",0.865 (active)
same,normalized growth,"S. cerevisiae deletion strains, locus YLR371W, strain rom2, active compounds read low",0.286 (active)
same,normalized growth,"S. cerevisiae deletion strains, locus YLR384C, strain iki3, active compounds read low",0.999
same,normalized growth,"S. cerevisiae deletion strains, locus YLR418C, strain cdc73, active compounds read low",0.11 (active)
same,normalized growth,"S. cerevisiae deletion strains, locus YML016C, strain PPZ1, active compounds read low",0.513 (active)
same,normalized growth,"S. cerevisiae deletion strains, locus YML032C, strain rad52, active compounds read low",0.32 (active)
same,normalized growth,"S. cerevisiae deletion strains, locus YML120C, strain ndi1, active compounds read low",0.92
same,normalized growth,"S. cerevisiae deletion strains, locus YML124C, strain tub3, active compounds read low",0.198 (active)
same,normalized growth,"S. cerevisiae deletion strains, locus YMR058W, strain fet3, active compounds read low",0.932
same,normalized growth,"S. cerevisiae deletion strains, locus YMR078C, strain ctf18, active compounds read low",0.654 (active)
same,normalized growth,"S. cerevisiae deletion strains, locus YMR125W, strain sto1, active compounds read low",0.93
same,normalized growth,"S. cerevisiae deletion strains, locus YMR129W, active compounds read low",1.01
same,normalized growth,"S. cerevisiae deletion strains, locus YMR205C, strain PFK2, active compounds read low",0.933
same,normalized growth,"S. cerevisiae deletion strains, locus YMR223W, strain ubp8, active compounds read low",0.177 (active)
same,normalized growth,"S. cerevisiae deletion strains, locus YMR231W, strain pep5, active compounds read low",1.03
same,normalized growth,"S. cerevisiae deletion strains, locus YMR263W, strain SAP30, active compounds read low",0.642 (active)
same,normalized growth,"S. cerevisiae deletion strains, locus YMR307W, strain GAS1, active compounds read low",0.16 (active)
same,normalized growth,"S. cerevisiae deletion strains, locus YNL067W, strain RPL9B, active compounds read low",0.62 (active)
same,normalized growth,"S. cerevisiae deletion strains, locus YNL071W, strain lat1, active compounds read low",0.737 (active)
same,normalized growth,"S. cerevisiae deletion strains, locus YNL128W, strain TEP1, active compounds read low",0.279 (active)
same,normalized growth,"S. cerevisiae deletion strains, locus YNL153C, strain GIM3, active compounds read low",0.262 (active)
same,normalized growth,"S. cerevisiae deletion strains, locus YNL183C, strain NPR1, active compounds read low",0.951
same,normalized growth,"S. cerevisiae deletion strains, locus YNL209W, strain ssb2, active compounds read low",0.975
same,normalized growth,"S. cerevisiae deletion strains, locus YNL233W, strain BNI4, active compounds read low",0.414 (active)
same,normalized growth,"S. cerevisiae deletion strains, locus YNL248C, strain rpa49, active compounds read low",1.01
same,normalized growth,"S. cerevisiae deletion strains, locus YNL250W, strain rad50, active compounds read low",0.936
same,normalized growth,"S. cerevisiae deletion strains, locus YNL271C, strain bni1, active compounds read low",0.979
same,normalized growth,"S. cerevisiae deletion strains, locus YNL298W, strain CLA4, active compounds read low",0.839 (active)
same,normalized growth,"S. cerevisiae deletion strains, locus YNL307C, strain MCK1, active compounds read low",0.132 (active)
same,normalized growth,"S. cerevisiae deletion strains, locus YNL322C, strain KRE1 (second series), active compounds read low",1.01
same,normalized growth,"S. cerevisiae deletion strains, locus YNL322C, strain KRE1, active compounds read low",0.599 (active)
same,normalized growth,"S. cerevisiae deletion strains, locus YNR049C, strain mso1, active compounds read low",1.03
same,normalized growth,"S. cerevisiae deletion strains, locus YNR052C, strain pop2, active compounds read low",0.0663 (active)
same,normalized growth,"S. cerevisiae deletion strains, locus YOL006C, strain TOP1, active compounds read low",0.139 (active)
same,normalized growth,"S. cerevisiae deletion strains, locus YOL012C, strain htz1",0.217
same,normalized growth,"S. cerevisiae deletion strains, locus YOL147C, strain pex11, active compounds read low",0.0811 (active)
same,normalized growth,"S. cerevisiae deletion strains, locus YOR001W, strain rrp6, active compounds read low",1.02
same,normalized growth,"S. cerevisiae deletion strains, locus YOR061W, strain CKA2, active compounds read low",0.417 (active)
same,normalized growth,"S. cerevisiae deletion strains, locus YOR069W, strain VPS5, active compounds read low",0.847 (active)
same,normalized growth,"S. cerevisiae deletion strains, locus YOR070C, strain gyp1, active compounds read low",0.978
same,normalized growth,"S. cerevisiae deletion strains, locus YOR080W, strain dia2, active compounds read low",0.995
same,normalized growth,"S. cerevisiae deletion strains, locus YOR083W, strain WHI5, active compounds read low",0.904
same,normalized growth,"S. cerevisiae deletion strains, locus YOR106W, strain vam3, active compounds read low",0.92
same,normalized growth,"S. cerevisiae deletion strains, locus YOR136W, strain idh2, active compounds read low",0.257 (active)
same,normalized growth,"S. cerevisiae deletion strains, locus YOR144C, strain elg1, active compounds read low",0.372 (active)
same,normalized growth,"S. cerevisiae deletion strains, locus YOR184W, strain ser1, active compounds read low",0.124 (active)
same,normalized growth,"S. cerevisiae deletion strains, locus YOR231W, strain MKK1, active compounds read low",0.963
same,normalized growth,"S. cerevisiae deletion strains, locus YOR265W, strain rbl2, active compounds read low",0.999
same,normalized growth,"S. cerevisiae deletion strains, locus YOR270C, strain vph1, active compounds read low",0.577 (active)
same,normalized growth,"S. cerevisiae deletion strains, locus YOR290C, strain snf2, active compounds read low",0.85 (active)
same,normalized growth,"S. cerevisiae deletion strains, locus YOR316C, strain cot1, active compounds read low",0.837 (active)
same,normalized growth,"S. cerevisiae deletion strains, locus YPL051W, strain arl3, active compounds read low",0.988
same,normalized growth,"S. cerevisiae deletion strains, locus YPL055C, strain LGE1, active compounds read low",0.404 (active)
same,normalized growth,"S. cerevisiae deletion strains, locus YPL078C, strain atp4, active compounds read low",0.896
same,normalized growth,"S. cerevisiae deletion strains, locus YPL106C, strain sse1, active compounds read low",0.939
same,normalized growth,"S. cerevisiae deletion strains, locus YPL240C, strain hsp82, active compounds read low",0.988
same,normalized growth,"S. cerevisiae deletion strains, locus YPL241C, strain CIN2, active compounds read low",0.865 (active)
same,normalized growth,"S. cerevisiae deletion strains, locus YPL256C, strain CLN2, active compounds read low",0.979
same,normalized growth,"S. cerevisiae deletion strains, locus YPR119W, strain clb2, active compounds read low",0.923 (active)
same,normalized growth,"S. cerevisiae deletion strains, locus YPR141C, strain kar3, active compounds read low",0.92
same,normalized growth,"S. cerevisiae deletion strains, locus YPR163C, strain tif3, active compounds read low",0.072 (active)
same,normalized growth,"S. cerevisiae deletion strains, locus YPR167C, strain met16, active compounds read low",0.731 (active)
same,normalized growth,"S. cerevisiae deletion strains, strain wtn01, active compounds read low",0.146 (active)
same,normalized growth,"S. cerevisiae strains, strain wild type, active compounds read low",0.255 (active)
